This is a sample that favours compounds with a hit; in the whole collection about 4.4% have one here.
D1 PAM: Potentiators of Human D1 Dopamine Receptor: qHTS; D(1A) dopamine receptor (Homo sapiens), P21728; HEK293 TREx D1 cells, calcium flux, dopamine EC20 potentiation; potentiation, % at 10 µM; 360,000 compounds, 0.036% hits; AID 504651, 2011; in the data active means potentiation above about 30%; further: 0% is about no effect
Target sequence (P21728 whole entry, looked up): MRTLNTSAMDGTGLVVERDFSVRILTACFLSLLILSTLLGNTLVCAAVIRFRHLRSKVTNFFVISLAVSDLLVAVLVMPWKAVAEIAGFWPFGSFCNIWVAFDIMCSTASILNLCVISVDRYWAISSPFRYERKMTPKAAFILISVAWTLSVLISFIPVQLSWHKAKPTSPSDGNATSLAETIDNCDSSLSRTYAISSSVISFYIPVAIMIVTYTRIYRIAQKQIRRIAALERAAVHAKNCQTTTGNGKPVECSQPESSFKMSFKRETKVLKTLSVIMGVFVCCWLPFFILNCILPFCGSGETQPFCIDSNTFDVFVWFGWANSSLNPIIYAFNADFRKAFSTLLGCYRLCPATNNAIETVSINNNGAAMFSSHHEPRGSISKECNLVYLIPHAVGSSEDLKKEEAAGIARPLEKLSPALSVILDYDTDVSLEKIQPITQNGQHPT
D1 agonist: Allosteric Agonists of the Human D1 Dopamine Receptor: qHTS; HEK293 T-REx D1 cells, calcium flux, agonist mode; activation, % at 2 µM; 360,000 compounds, 1% hits; further: 0% is about no effect
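Agonism was scored from calcium flux recorded over 180 s (1 read/s) after pintool compound addition, following a 10-cycle baseline. Cells were inducible force-coupled HEK293 TREx D1, plated overnight at 30 C and loaded with no-wash calcium dye.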
D1 antag: Antagonist of Human D 1 Dopamine Receptor: qHTS; 360,000 compounds, 3.2% hits; HEK293 TREx D1 cells, calcium flux, dopamine EC80; active compounds read low; activity change, negative = inhibition, % at 10 µM; D(1A) dopamine receptor (Homo sapiens), P21728; in the data active means activity change below about -30%; further: on the % scale 0 is the no-effect control and ±100 the full control effect
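Calcium flux readout: force-coupled, inducible Hek293 Trex D1 line, cells induced overnight at 30 C with tetracycline, dye-loaded 30–90 min at RT. Antagonism scored against EC80 dopamine challenge given 180 s after compound.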
TRHR agonist: qHTS for Small Molecule Agonists and Allosteric Enhancers of Human TRH Receptor: Primary Screen for Agonists; Thyrotropin-releasing hormone receptor (Homo sapiens), P34981; TRHR cells, calcium flux fluo-8, FDSS agonist mode; activation, % at 2 µM; 360,000 compounds, 0.18% hits; further: 0% is about no effect
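Fluo-8-loaded TRHR cells; 10 s baseline, compound added, kinetic Ca2+ fluorescence read 1/s, agonist mode.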
USP1-UAF1 inh: Inhibitors of USP1/UAF1: Primary Screen. Ubiquitin carboxyl-terminal hydrolase 1 (Homo sapiens), O94782. recombinant USP1/UAF1, Ub-Rhodamine cleavage fluorescence. Potency, µM (top dose mostly 57.1 µM), for the others: at the highest dose activity change, negative = inhibition, usual class: inhibitors. 390,000 compounds, 0.23% hits. AID 743255, 2014; active means well fitted inhibition curve with a large enough effect; inconclusive means small, poorly fitted or top-dose-only effect; inactive means no such curve, though single readings can be large or run the other way; further: potency means the concentration at half of the fitted maximal effect; on the % scale 0 is the no-effect control and ±100 the full control effect; nearly all actives have a fitted effect of over 60% in size
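USP1/UAF1 complex at 1 nM was preincubated with compound for 15 min at room temperature, then Ub-Rho substrate (150nM final) was added. Fluorescence (480/540 nm) was read kinetically, 6 reads every 60 seconds.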
TRHR enhancer: qHTS for Small Molecule Agonists and Allosteric Enhancers of Human TRH Receptor: Primary Screen for Enhancers; Thyrotropin-releasing hormone receptor (Homo sapiens), P34981; TRHR cells, fluo-8 calcium fluorescence, EC20 TRH enhancement; enhancement, % at 2 µM; 360,000 compounds, 0.66% hits; AID 493056, 2011; in the data active means enhancement above about 30%; further: 0% is about no effect
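Enhancer read-out: after compound pinning and an initial kinetic agonist-mode read, an EC20 of TRH (10 nM final) was injected and fluo-8 calcium signal (Ex 480/Em 530) followed at 1 s/cycle for 100 cycles in TRHR-expressing cells.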
Numbers without * were called inactive; ? = inconclusive; · = no result shown; ! = a repeat was not active. Unless noted, no stated cut-off is given here; in the data, active means activation above about 30%; inactive means the rest.

SMILES	D1 PAM	D1 agonist	D1 antag	TRHR agonist	USP1-UAF1 inh	TRHR enhancer
Cc1cc(C(=O)O)cc(Br)c1N	-3.8	0.6	-13.3	0.1	-15.2%	-0.5
CCN(CC)CCC(c1ccc(N(C)C)cc1)c1c(OC)cc(OC)c2c(-c3ccccc3)cc(=O)oc12 (configuration not stated)	-5.2	39.2*	-46.8*	1.3	-29.7%	2.8
O=C(Nc1cccnc1)c1cc2c(s1)-c1ccccc1OC2	-17.8	8.5	-45.8*	-0.6	-19.6%	2.4
COc1cc(NC(=O)c2cc3c(=O)oc4ccc(C)cc4c3s2)cc(OC)c1OC	-2.7	0.2	13.3	-0.2	-8.5%	10.9
Cc1cc(C)c(OCC(=O)Nc2ccccc2N2CCCCC2)c(C)c1	1.1	6.1	3.7	0.9	-18.8%	10.7
Cc1ccc(NC(=O)CC2=NC(=O)C(CC(=O)Nc3ccccc3F)S2)cc1 (configuration not stated)	-4.8	0.7	-49.8*	0.3	-23.5%	3.4
Cc1ccccc1CSc1nc2cccnc2n1Cc1ccc(C(=O)NCCc2cccs2)cc1	3.8	1.6	-6.3	0.6	?	8.0
O=C(CNc1ccc2ccccc2c1)N/N=C/c1ccc([N+](=O)[O-])o1	-1.8	-0.3	-25.3	-0.1	-25.2%	-0.3
Cc1c(C)c2cc3c(c(C)c2oc1=O)OCN(CCc1ccc(F)cc1)C3	0.1	4.1	-13.6	3.3	-14.9%	1.4
CCOc1cc(CNCCO)cc(Br)c1OCc1cccs1	-2.3	33.8*	0.1	0.8	-14.7%	-4.3
Cc1nn(CCCC(=O)Nc2ccccc2C(F)(F)F)c(=O)c2c1sc1ccccc12	-0.1	0.2	-3.8	0.5	-13.2%	3.1
N#CC1(Nc2cccc(Br)c2)C(=O)Nc2ccccc21 (configuration not stated)	-0.5	53.3*	-17.0	-1.5	-15.6%	7.9
COc1ccc(C)cc1NC(=O)CN1CCN(C/C=C/c2ccccc2)CC1	-7.2	38.0*	4.6	-0.9	-10.9%	3.3
Cn1c(CCNC(=O)c2ccc(F)cc2)nc2ccccc21	0.1	2.0	-19.7	-0.5	-4.0%	-1.5
c1ccc(-c2csc(Nc3cccnc3)n2)nc1	-5.4	0.2	-30.5*	-1.0	-6.1%	9.9
Cc1cc(C)c(/C=C/c2onc(C)c2S(=O)(=O)N2CCC(C(=O)N3CCN(c4ccc(Cl)cc4)CC3)CC2)c(C)c1	2.9	3.0	-5.0	0.7	?	6.0
Cc1ccc(NC(=O)C2CCCN(c3nnc(-n4c(C)ccc4C)s3)C2)cc1Cl (configuration not stated)	-1.7	0.7	-7.3	-1.0	-23.4%	7.2
CC(=C/c1ccccc1)/C=N/NC(=O)CSc1nc(C)cc(C)n1	-9.1	8.6	-33.9*	-0.5	-11.1%	3.2
CCOc1ccc(NC(=O)c2ccc3nc(C(C)C)oc3c2)cc1	-0.2	8.2	-1.8	0.1	0.1%	0.0
CCc1ccc(-n2c(=O)c3sc4ccccc4c3n(CC(=O)NC3CCCCC3)c2=O)cc1	1.9	-0.1	-24.4	0.3	?	-2.2
CCN1C(=S)N[C@@H](CCc2ccccc2)C(C(=O)OC)=C1C	-4.0	1.6	-30.7*!	-0.6	?	4.7
Cc1cccc(N2CCN(CCCNc3ncnc4onc(-c5ccc(Cl)cc5)c34)CC2C)c1 (configuration not stated)	0.9	-0.7	2.1	0.2	-21.6%	4.1
COc1ccc(Br)cc1CN1C(=O)NC2(CCCCCC2)C1=O	·	30.5*	-32.7*	2.5	-8.6%	-3.2
COc1ccccc1N/C(N)=N/c1nc(CSc2nc3ccccc3s2)cc(=O)[nH]1	4.1	5.4	-31.1*	1.3	·	9.4
O=[N+]([O-])c1ccc(CS(=O)(=O)N2CCN(c3ccccc3)CC2)cc1	·	9.2	-30.2*	0.7	-19.1%	-3.5
SMILES	D1 PAM	D1 agonist	D1 antag	TRHR agonist	USP1-UAF1 inh	TRHR enhancer
O=C(O)c1ccc(N/N=C/C=C/c2ccc([N+](=O)[O-])o2)cc1	1.4	56.3*	-5.1	26.8	-24.1%	8.1
O=S(=O)(c1ccc(-c2csc(=Nc3ccc(F)cc3)n2CCCCCCO)cc1)N1CCCC1	-2.5	1.2	8.8	0.7	-9.2%	-8.1
COc1ccc(-n2nnnc2SCC(=O)NCc2ccco2)cc1OC	-2.3	0.8	-16.0	-0.3	-7.1%	1.8
CCCCCCN1C=C/C(=C\C=C(C#N)C#N)c2ccccc21	-1.6	4.6	-3.6	2.0	-1.8%	-4.0
CCCc1nnc(NC(=O)Cn2c(=O)oc3ccccc32)s1	0.4	22.8	-7.8	0.9	-19.6%	15.9
Cc1ccc(C(=O)NC(=S)N2CCN(c3cc(C)ccc3C)CC2)cc1	-8.1	4.4	-9.4	-0.6	-16.6%	-1.2
COc1ccc(NS(=O)(=O)c2cc(NC(=O)c3cc(=O)c4ccccc4o3)ccc2OC)cc1	-2.9	6.4	-3.8	-0.4	-15.4%	33.7*
Cc1c(NC(=O)/C(C#N)=C/c2ccc(-c3cccc(Cl)c3)o2)c(=O)n(-c2ccccc2)n1C	-10.1	-0.5	-37.8*	0.0	-11.6%	7.6
CCCN(CC1CC1)C(=O)COC(=O)c1[nH]c(C)c(C(=O)OCC)c1C	-6.8	30.1*	15.4	-0.2	-13.5%	1.1
O=C(C[n+]1cc(-c2ccc(F)cc2)n2c1CCC2)Nc1nc(-c2ccc(F)cc2)cs1	-3.2	0.0	-30.6*	0.3	-18.2%	18.0
Cc1cc(/C=C(\C#N)C(=O)OCC(=O)NC(=O)NC(C)(C)C)c(C)n1CCC(C)C	-3.8	-1.6	-50.7*	0.6	-19.0%	-6.0
Cc1ccc(NC(=O)C2CCN(c3ncnc4sc(C)c(C)c34)CC2)cc1S(=O)(=O)N(C)C	-1.8	2.8	31.2	-0.2	-25.8%	1.6
CCOC(=O)c1c(C)[nH]c(CCC(=O)NCc2ccccc2C)c1C	6.8	0.0	-1.7	0.0	-3.5%	-2.2
CC(N)=Nc1ccc([N+](=O)[O-])cc1	2.1	3.7	-0.7	1.3	-16.6%	0.4
COc1ccccc1N1CCN(S(=O)(=O)c2ccccc2)CC1	-2.6	4.3	-10.3	-2.4	-13.8%	-2.3
CCc1ccc(-n2c(Cc3ccccc3)nnc2SCc2nc(-c3cccs3)no2)cc1	18.1	84.1*	-36.8*	-1.3	-9.4%	2.5

From PubChem
